Source: PubChem
The list is not random: actives were taken first. Their share in the collection is about 8%.
HT1080NT lethal: qHTS for induction of synthetic lethality in tumor cells producing 2HG: qHTS for the HT-1080-NT fibrosarcoma cell line. HT-1080-NT fibrosarcoma viability, CellTiter-Glo ATP luminescence, 48 h. Potency, µM (titrated, usually from 46.1 µM), inactives show top-dose activity, negative = less viability, usual class: cytotoxic. hit rate 1.6% among 360,000;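 note: NT is the 2HG producing partner of a matched IDH1 knockdown line; 0% = DMSO-treated cells and -100% = media-only wells without cells; nearly all actives have a fitted effect of over 55% in size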
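Compounds were tested in concentration-response format on HT-1080-NT cells for 48 hours at 37 degrees C. Cell viability came from CellTiter-Glo luminescence; curves were classified by r2, response magnitude and activity.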
KB-3-1 cytotox: qHTS assay for MDR1-selective chemotherapeutics: Primary screen using the parental adenocarcinoma cell KB-3-1 | KB-3-1 viability, CellTiter-Glo ATP luminescence, 72 h | Potency, µM (series often up to 46.1 µM), most hits filed as cytotoxic | hit rate 1.4% among 400,000 | AID 1347075, 2019; note: % is set by controls: 0 for no effect and ±100 for the full control effect; nearly all actives have a fitted effect of over 60% in size
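Parental KB-3-1 adenocarcinoma cells in phenol-red-free DMEM with 10% FBS were pin-treated with compounds at several concentrations, incubated 72 h at 37 °C, and viability read by CellTiter-Glo luminescence; concentration-effect curves were fitted after normalization.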
KB-V1 cytotox: qHTS assay for MDR1-selective chemotherapeutics: Primary screen using the drug-selected MDR subline cells KB-V1; hit rate 3.4% among 400,000; Potency, µM (titrated, usually from 46.1 µM), hits mostly cytotoxic; KB-V1 MDR cells viability, CellTiter-Glo, 72 h; note: % is set by controls: 0 for no effect and ±100 for the full control effect; nearly all actives have a fitted effect of over 60% in size
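Compound-treated KB-V1 multidrug-resistant cells, 72 h, 37 degrees C; viability by CellTiter-Glo. Fitted qHTS curves give the values.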
MCF10A rereplic: A quantitative high throughput screen for small molecules that induce DNA re-replication in MCF 10a normal breast cells; MCF 10A DNA re-replication, Hoechst nuclear intensity, 48 h; hit rate 2.9% among 350,000; Potency, µM (series often up to 46.1 µM), without a hit: at the highest dose activity, positive = re-replication, usual class: activators; AID 624296, 2012; note: % of control where 0% means no effect; nearly all actives have a fitted effect of over 50% in size
SW480 rerep: A quantitative high throughput screen for small molecules that induce DNA re-replication in SW480 colon adenocarcinoma cells; SW480 DNA re-replication, Hoechst DNA content imaging, 48 h; Potency, µM (series often up to 46.1 µM), without a hit: at the top dose re-replication activation, actives largely listed as activators; hit rate 1.8% among 340,000; AID 624297, 2012; note: % of control where 0% means no effect; nearly all actives have a fitted effect of over 55% in size
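Quantitative HTS format with DMSO vehicle controls; 48 hr drug incubation at 37 C, then 40 min Hoechst staining and scanning imager measurement at 405 nm excitation.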
HT1080 IDH1KD tx: qHTS for induction of synthetic lethality in tumor cells producing 2HG: qHTS for the HT-1080-IDH1KD cell line | hit rate 2% among 360,000 | AID 686971, 2013 | HT-1080 IDH1 knockdown viability, ATP luminescence, 48 h | Potency, µM (highest dose often 46.1 µM), without a hit: at the top dose activity, negative = toxicity, actives largely listed as cytotoxic;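 note: 0% = DMSO wells and -100% = cell-free medium wells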
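HT-1080-IDH1KD cells (IDH1 knocked down), 750/well in RPMI with 5% FBS, treated with compound 48 h at 37 degrees C. Viability by CellTiter-Glo luminescence, normalised to DMSO and no-cell wells; concentration-response curves classed.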
Numbers without * were called inactive; [ ] = dose if it differs, or a comment. Calls come from the whole dose curve; as a rule, active = well fitted curve in the direction sought with a large enough effect; inconclusive = small, poorly fitted or top-dose-only effect, or another doubt; inactive = no such curve, though single readings can be large; an effect the other way counts as inactive or inconclusive. Potency is the fitted concentration of half-maximal effect.

How did O=C(Cc1ccc(Oc2ccccc2)cc1)NO do in these assays?
KB-3-1 cytotox: inactive; KB-V1 cytotox: inactive

What do the screens show for `O=C(NCCc1csc(-c2cccnc2)n1)c1ccc(F)c(F)c1`?
KB-3-1 cytotox: inactive; KB-V1 cytotox: 13µM*

Results for CN(CC(=O)Nc1ccc(Cl)c(C(F)(F)F)c1)C(=O)COc1cccc2cccnc12 ?
HT1080NT lethal: -2%; KB-3-1 cytotox: inactive; KB-V1 cytotox: inactive; HT1080 IDH1KD tx: -6%

How did Cn1c(C(=O)N2CCCC(C(=O)NCc3cccs3)C2)cc2sccc21 (stereo not drawn) do in these assays?
HT1080NT lethal: 11%; KB-3-1 cytotox: inactive; KB-V1 cytotox: inactive; MCF10A rereplic: 18%; SW480 rerep: 1%; HT1080 IDH1KD tx: -7%

Results for COc1cc(C)c(Cl)cc1S(=O)(=O)n1cnc(C)c1 ?
HT1080NT lethal: 8%; KB-3-1 cytotox: inactive; KB-V1 cytotox: inactive; MCF10A rereplic: -3%; SW480 rerep: -3%; HT1080 IDH1KD tx: 0%

What do the screens show for `CCCn1c(NCc2cc(OC)ccc2OC)nc2ccccc21`?
HT1080NT lethal: 0%; KB-3-1 cytotox: inactive; KB-V1 cytotox: 4.1µM*; MCF10A rereplic: 1%; SW480 rerep: 5%; HT1080 IDH1KD tx: 6%

Results for Cc1ccc2onc(CC(=O)N3CCN(c4cccc(Cl)c4)CC3)c2c1 ?
KB-3-1 cytotox: inactive; KB-V1 cytotox: inactive

What do the screens show for `C=C1C(=O)OC2C1CCC(C)=C1C(=O)C3OC3(C)C12` (stereo not drawn)?
HT1080NT lethal: inconclusive; KB-3-1 cytotox: inconclusive; KB-V1 cytotox: inconclusive; MCF10A rereplic: inconclusive; SW480 rerep: inconclusive; HT1080 IDH1KD tx: 16µM*

How did CCCC1S/C(=N/N=C/c2ccc(C)cc2)N(Cc2ccc(OC)cc2)C1=O (stereo not drawn) do in these assays?
HT1080NT lethal: -1%; KB-3-1 cytotox: inconclusive; KB-V1 cytotox: 13µM*; MCF10A rereplic: 6%; SW480 rerep: -3%; HT1080 IDH1KD tx: -1%

What do the screens show for `CC(=O)N1CCCc2cc(S(=O)(=O)N(C)CC(=O)Nc3ccc(C)cc3C)ccc21`?
KB-3-1 cytotox: inactive; KB-V1 cytotox: inconclusive

What do the screens show for `CCc1cccc(Nc2ncnc3onc(-c4ccc(F)cc4)c23)c1`?
KB-3-1 cytotox: inactive; KB-V1 cytotox: inactive

Results for CCc1nnc2c(Nc3cccc(F)c3)nc3ccc(C(=O)c4ccccc4)cc3n12 ?
KB-3-1 cytotox: inconclusive; KB-V1 cytotox: 9.2µM*

Results for COc1ccc(NC(=O)c2oc3ccccc3c2NC(=O)COc2ccc(F)cc2)c(OC)c1 ?
KB-3-1 cytotox: inactive; KB-V1 cytotox: inactive

Results for O=C(c1cccc([N+](=O)[O-])c1)N1CCN(c2ccccn2)CC1 ?
HT1080NT lethal: 17%; KB-3-1 cytotox: inactive; KB-V1 cytotox: inactive; MCF10A rereplic: -3%; SW480 rerep: 16µM*; HT1080 IDH1KD tx: 19%

What do the screens show for `O=C(NCc1ccc(Cl)cc1)C1CCN(c2cnccn2)CC1`?
HT1080NT lethal: -16%; KB-3-1 cytotox: inactive; KB-V1 cytotox: inactive; MCF10A rereplic: inconclusive; SW480 rerep: -52%; HT1080 IDH1KD tx: -1%

What do the screens show for `Cc1ccc2nc(SCC(=O)c3c(N)n(C4CC4)c(=O)[nH]c3=O)[nH]c2c1`?
HT1080NT lethal: 0%; KB-3-1 cytotox: inactive; KB-V1 cytotox: inactive; MCF10A rereplic: 14%; SW480 rerep: 0%; HT1080 IDH1KD tx: 3%

How did Cn1c(=N)n(CC(=O)c2ccc(Br)cc2)c2ccccc21 do in these assays?
HT1080NT lethal: inconclusive; KB-3-1 cytotox: inconclusive; KB-V1 cytotox: inactive; MCF10A rereplic: inconclusive; SW480 rerep: -6%; HT1080 IDH1KD tx: 23µM*

What do the screens show for `CCOc1ccc(N2C(=O)S/C(=C\c3ccc(O)c(OCC)c3)C2=O)cc1`?
HT1080NT lethal: 0%; KB-3-1 cytotox: inactive; KB-V1 cytotox: inactive; MCF10A rereplic: 16µM*; SW480 rerep: inconclusive; HT1080 IDH1KD tx: 3%

How did COc1cc(C2N(c3ccccc3)CCN2c2ccccc2)ccc1OC(C)=O do in these assays?
HT1080NT lethal: 10%; KB-3-1 cytotox: inactive; KB-V1 cytotox: inactive; MCF10A rereplic: -2%; SW480 rerep: -5%; HT1080 IDH1KD tx: 6%

What do the screens show for `COc1ccc(-c2cc3ccc(O)cc3oc2=O)cc1`?
HT1080NT lethal: -8%; KB-3-1 cytotox: inactive; KB-V1 cytotox: inactive; MCF10A rereplic: 18µM*; SW480 rerep: 18µM*; HT1080 IDH1KD tx: -22%

Results for CCCCn1c(N)c(N(Cc2ccccc2OC)C(=O)COc2ccccc2OC)c(=O)[nH]c1=O ?
HT1080NT lethal: 8%; KB-3-1 cytotox: inactive; KB-V1 cytotox: inactive; MCF10A rereplic: -1%; SW480 rerep: -1%; HT1080 IDH1KD tx: 5%

How did N=C1C=CC(=C(c2ccc(N)cc2)c2ccc(N)cc2)C=C1 do in these assays?
HT1080NT lethal: 23µM*; KB-3-1 cytotox: 3.7µM*; KB-V1 cytotox: inactive; MCF10A rereplic: inconclusive; SW480 rerep: inconclusive; HT1080 IDH1KD tx: 7.3µM*

How did S=C(NCc1cccs1)Nc1cc(Cl)cc(Cl)c1 do in these assays?
HT1080NT lethal: inconclusive; KB-3-1 cytotox: inconclusive; KB-V1 cytotox: inconclusive; MCF10A rereplic: 23µM*; SW480 rerep: inconclusive; HT1080 IDH1KD tx: inconclusive

How did CC(C)C1(C)NC(c2ccc3c(c2)OCO3)=CC(c2ccccc2O)N1 (stereo not drawn) do in these assays?
KB-3-1 cytotox: inactive; KB-V1 cytotox: inactive

How did CO[C@@H]1[C@@H](OC2OC(C)C(OC3CC(C)(O)C(OC(=O)CC(C)C)C(C)O3)C(N(C)C)C2O)[C@@H](CC=O)C[C@@H](C)C(=O)/C=C\C2O[C@H]2C[C@@H](C)OC(=O)C[C@H]1OC(C)=O (stereo partly drawn) do in these assays?
KB-3-1 cytotox: inactive; KB-V1 cytotox: inactive; MCF10A rereplic: 30µM*; SW480 rerep: 19µM*

What do the screens show for `Cc1ccccc1NS(=O)(=O)c1ccc(F)cc1`?
HT1080NT lethal: 7%[9.24 µM]; KB-3-1 cytotox: inactive; KB-V1 cytotox: inactive; MCF10A rereplic: -6%; SW480 rerep: 1%; HT1080 IDH1KD tx: -20%

Results for O=C(Nc1ccc2ccccc2c1)Nc1nnc(-c2ccc(F)cc2)s1 ?
KB-3-1 cytotox: inconclusive; KB-V1 cytotox: inactive
